Test results reported in PubChem BioAssay AID1159580 (chemical genetic matrix, 2015).
Among all 5,500 compounds or so, about 2,000 (36%) were called active. Inconclusive results (about 18%) are left out. Rule as the data show it: active = normalized growth mostly below about 0.91 (no sharp cut-off); inconclusive = no clear call, values can overlap the other calls; inactive = mostly above about 0.92. Some of the results follow.

Assay: chemical genetic growth profiling, strain panel (AID 1159580);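 also: tested at 20 µM; growth read once vehicle control cultures reached saturation at 30 °C; 1 = growth at the plate median or of vehicle wells; lower values mean less growth of the strain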
Conditions: growth OD

Measured: normalized growth

CC(=O)OCC(=O)[C@@]1(O)CCC2C3CCC4=CC(=O)CC[C@]4(C)[C@@]3(F)[C@@H](O)C[C@@]21C (stereo partly specified)
inactive: S. cerevisiae deletion strains, locus YJR066W, strain TOR1, hits give low values 0.939 | S. cerevisiae deletion strains, locus YKL009W, strain mrt4, hits give low values 0.973 | S. cerevisiae deletion strains, locus YKL068W, hits give low values 1.01 | S. cerevisiae deletion strains, locus YKL085W, strain MDH1 (second series), hits give low values 1.01 | S. cerevisiae deletion strains, locus YKL085W, strain MDH1, hits give low values 1.01 | S. cerevisiae deletion strains, locus YKL160W, strain elf1, hits give low values 1.03 | S. cerevisiae deletion strains, locus YKL190W, strain CNB1, hits give low values 1 | S. cerevisiae deletion strains, locus YKR001C, strain vps1, hits give low values 0.987 | S. cerevisiae deletion strains, locus YKR026C, strain gcn3, hits give low values 1.02 | S. cerevisiae deletion strains, locus YKR091W, strain srl3, hits give low values 1 | S. cerevisiae deletion strains, locus YLL001W, strain dnm1, hits give low values 1.03 | S. cerevisiae deletion strains, locus YLL026W, hits give low values 1.01 | S. cerevisiae deletion strains, locus YLL041C, strain sdh2, hits give low values 1.01 | S. cerevisiae deletion strains, locus YLR027C, strain aat2, hits give low values 1.02 | S. cerevisiae deletion strains, locus YLR039C, strain RIC1, hits give low values 1.04 | S. cerevisiae deletion strains, locus YLR058C, strain SHM2, hits give low values 1.01 | S. cerevisiae deletion strains, locus YLR102C, strain apc9, hits give low values 1.01 | S. cerevisiae deletion strains, locus YLR113W, strain HOG1, hits give low values 0.992 | S. cerevisiae deletion strains, locus YLR221C, strain rsa3, hits give low values 1.02 | S. cerevisiae deletion strains, locus YLR258W, strain gsy2, hits give low values 1.01 | S. cerevisiae deletion strains, locus YLR262C, strain YPT6 (second series), hits give low values 1.03 | S. cerevisiae deletion strains, locus YLR262C, strain YPT6, hits give low values 1.01 | S. cerevisiae deletion strains, locus YLR268W, strain sec22, hits give low values 0.985 | S. cerevisiae deletion strains, locus YLR320W, strain mms22, hits give low values 1.05 | S. cerevisiae deletion strains, locus YLR330W, strain CHS5, hits give low values 1.01 | S. cerevisiae deletion strains, locus YLR342W, strain FKS1 (second series), hits give low values 1.02 | S. cerevisiae deletion strains, locus YLR342W, strain FKS1, hits give low values 1.01 | S. cerevisiae deletion strains, locus YLR357W, strain rsc2, hits give low values 1.01 | S. cerevisiae deletion strains, locus YLR370C, strain arc18, hits give low values 1.02 | S. cerevisiae deletion strains, locus YLR371W, strain rom2, hits give low values 1 | S. cerevisiae deletion strains, locus YLR384C, strain iki3, hits give low values 1.02 | S. cerevisiae deletion strains, locus YLR418C, strain cdc73, hits give low values 1.01 | S. cerevisiae deletion strains, locus YML016C, strain PPZ1, hits give low values 1 | S. cerevisiae deletion strains, locus YML032C, strain rad52, hits give low values 0.992 | S. cerevisiae deletion strains, locus YML120C, strain ndi1, hits give low values 1.03 | S. cerevisiae deletion strains, locus YML124C, strain tub3, hits give low values 1.01 | S. cerevisiae deletion strains, locus YMR058W, strain fet3, hits give low values 1.02 | S. cerevisiae deletion strains, locus YMR078C, strain ctf18, hits give low values 1.01 | S. cerevisiae deletion strains, locus YMR125W, strain sto1, hits give low values 1.01 | S. cerevisiae deletion strains, locus YMR129W, hits give low values 1.01 | S. cerevisiae deletion strains, locus YMR205C, strain PFK2, hits give low values 1.02 | S. cerevisiae deletion strains, locus YMR223W, strain ubp8, hits give low values 1.03 | S. cerevisiae deletion strains, locus YMR231W, strain pep5, hits give low values 1.01 | S. cerevisiae deletion strains, locus YMR307W, strain GAS1, hits give low values 1.01 | S. cerevisiae deletion strains, locus YNL067W, strain RPL9B, hits give low values 0.998 | S. cerevisiae deletion strains, locus YNL071W, strain lat1, hits give low values 1.02 | S. cerevisiae deletion strains, locus YNL128W, strain TEP1, hits give low values 1.02 | S. cerevisiae deletion strains, locus YNL153C, strain GIM3, hits give low values 1.01 | S. cerevisiae deletion strains, locus YNL183C, strain NPR1, hits give low values 0.957 | S. cerevisiae deletion strains, locus YNL209W, strain ssb2, hits give low values 1.01 | S. cerevisiae deletion strains, locus YNL233W, strain BNI4, hits give low values 1 | S. cerevisiae deletion strains, locus YNL248C, strain rpa49, hits give low values 1.02 | S. cerevisiae deletion strains, locus YNL271C, strain bni1, hits give low values 1.01 | S. cerevisiae deletion strains, locus YNL298W, strain CLA4, hits give low values 0.986 | S. cerevisiae deletion strains, locus YNL307C, strain MCK1, hits give low values 1.02 | S. cerevisiae deletion strains, locus YNL322C, strain KRE1 (second series), hits give low values 1.02 | S. cerevisiae deletion strains, locus YNR049C, strain mso1, hits give low values 1.01 | S. cerevisiae deletion strains, locus YNR052C, strain pop2, hits give low values 1 | S. cerevisiae deletion strains, locus YOL012C, strain htz1 0.967 | S. cerevisiae deletion strains, locus YOL147C, strain pex11, hits give low values 1 | S. cerevisiae deletion strains, locus YOR001W, strain rrp6, hits give low values 1 | S. cerevisiae deletion strains, locus YOR061W, strain CKA2, hits give low values 1.01 | S. cerevisiae deletion strains, locus YOR069W, strain VPS5, hits give low values 1.01 | S. cerevisiae deletion strains, locus YOR070C, strain gyp1, hits give low values 1.03 | S. cerevisiae deletion strains, locus YOR080W, strain dia2, hits give low values 1.01 | S. cerevisiae deletion strains, locus YOR083W, strain WHI5, hits give low values 1.03 | S. cerevisiae deletion strains, locus YOR106W, strain vam3, hits give low values 1.03 | S. cerevisiae deletion strains, locus YOR136W, strain idh2, hits give low values 0.989 | S. cerevisiae deletion strains, locus YOR144C, strain elg1, hits give low values 1 | S. cerevisiae deletion strains, locus YOR184W, strain ser1, hits give low values 0.997 | S. cerevisiae deletion strains, locus YOR231W, strain MKK1, hits give low values 1 | S. cerevisiae deletion strains, locus YOR265W, strain rbl2, hits give low values 1.02 | S. cerevisiae deletion strains, locus YOR270C, strain vph1, hits give low values 1.03 | S. cerevisiae deletion strains, locus YOR290C, strain snf2, hits give low values 0.997 | S. cerevisiae deletion strains, locus YOR316C, strain cot1, hits give low values 1.01 | S. cerevisiae deletion strains, locus YPL051W, strain arl3, hits give low values 1.04 | S. cerevisiae deletion strains, locus YPL078C, strain atp4, hits give low values 1.02 | S. cerevisiae deletion strains, locus YPL106C, strain sse1, hits give low values 1.02 | S. cerevisiae deletion strains, locus YPL240C, strain hsp82, hits give low values 0.994 | S. cerevisiae deletion strains, locus YPL256C, strain CLN2, hits give low values 1 | S. cerevisiae deletion strains, locus YPR119W, strain clb2, hits give low values 0.997 | S. cerevisiae deletion strains, locus YPR141C, strain kar3, hits give low values 1 | S. cerevisiae deletion strains, locus YPR163C, strain tif3, hits give low values 1 | S. cerevisiae deletion strains, locus YPR167C, strain met16, hits give low values 0.999 | S. cerevisiae deletion strains, strain wtn01, hits give low values 0.995 | S. cerevisiae strains, strain wild type, hits give low values 1.01
